Results filed as inconclusive are left out. The source made the active and inactive calls. Unless noted, calls come from the whole dose curve; as a rule, active = well fitted curve in the direction sought with a large enough effect; inconclusive = small, poorly fitted or top-dose-only effect, or another doubt; inactive = no such curve, though single readings can be large; an effect the other way counts as inactive or inconclusive.
Tests used:
[1] = qHTS Assay for Identifying Gametocytocidal Compounds (AID 743244); note: potency is the fitted concentration of half-maximal effect; details: P. falciparum 3D7 stage III-V gametocytes, alamarBlue, 72 h; max response: stronger effect = lower value
How it was run: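 Using 20,000 stage III–V 3D7 gametocytes per well, compounds were incubated 72 h under 37 °C/5% CO2. Viability was then assessed by 24 h alamarBlue reduction, measured fluorometrically at 525/598 nm.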

[2] = qHTS profiling for inhibitors of Plasmodium falciparum (3D7) proliferation (AID 743322);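 note: 100% = DMSO vehicle wells and 0% = 0.29 µM artemisinin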; details: P. falciparum 3D7 proliferation; at 28.7 µM (top of the series) unless noted
How it was run: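 Erythrocytes infected with P. falciparum (0.3% parasitemia, 2.5% hematocrit) incubated with compounds 72 h at 37 C, 5% CO2. Lysis with saponin/Triton buffer containing SYBR Green I, overnight at room temperature in the dark; DNA fluorescence (485/535 nm) normalised to 0.29 uM artemisinin and DMSO.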

[3] = qHTS profiling for inhibitors of Plasmodium falciparum (DD2) proliferation (AID 743323; call rule not given here); details: lower = more inhibition; at 28.7 µM (top of the series) unless noted
How it was run: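 P. falciparum Dd2-infected erythrocytes (0.3% parasitemia, 2.5% hematocrit) exposed 72 h at 37 C, 5% CO2. Lysis with SYBR Green, overnight at room temperature, fluorescence 485/535 nm; normalized to 0.29 uM artemisinin and DMSO.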

[4] = qHTS profiling for inhibitors of Plasmodium falciparum (HB3) proliferation (AID 743324); details: Plasmodium falciparum HB3 blood-stage proliferation; at 28.7 µM (top of the series) unless noted;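 note: 100% = DMSO vehicle wells and 0% = artemisinin-treated control wells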
How it was run: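 P. falciparum HB3 grown in erythrocytes (0.3% parasitemia, 2.5% hematocrit final) with compound for 72 h at 37 C, 5% CO2. Parasite DNA detected by SYBR Green after saponin/triton lysis overnight; normalized to 0.29 uM artemisinin and DMSO.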

[5] = qHTS for Inhibitors of Plasmodium falciparum (DD2) proliferation (AID 504314);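 note: parasite DNA measured by SYBR Green fluorescence after red cell lysis; plate controls were DMSO vehicle for no effect and artemisinin wells for full effect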
How it was run: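 Erythrocytes infected with P. falciparum Dd2 (0.3% parasitemia, 2.5% hematocrit) exposed to compound 72 h at 37C, 5% CO2. Parasite DNA quantified by SYBR Green fluorescence after saponin/Triton lysis overnight; normalized to 0.29 uM artemisinin and DMSO.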

[6] = qHTS for Inhibitors of Plasmodium falciparum (GB4) proliferation (AID 504315);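 note: 0% = DMSO vehicle and -100% = 0.29 µM artemisinin control; nearly all actives have a fitted effect of over 50% in size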
How it was run: (§1)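 Erythrocytes infected with P. falciparum line (0.3% parasitemia, 2.5% hematocrit final) incubated with compounds 72 h at 37 °C, 5% CO2; SYBR Green lysis buffer added, fluorescence read next day. Normalized to 0.29 uM artemisinin and DMSO.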

[7] = qHTS for Inhibitors of Plasmodium falciparum (7G8) proliferation (AID 504316);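 note: 0% = DMSO vehicle and -100% = 0.29 µM artemisinin full kill; nearly all actives have a fitted effect of over 65% in size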
How it was run: as §1

[8] = qHTS for Inhibitors of Plasmodium falciparum (HB3) proliferation (AID 504318);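 note: 0% = DMSO vehicle and -100% = artemisinin control; nearly all actives have a fitted effect of over 60% in size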
How it was run: as §1

[9] = qHTS for Inhibitors of Plasmodium falciparum (CP250) proliferation (AID 504320);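 note: plate controls were DMSO vehicle for no effect and 0.29 µM artemisinin control for full effect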
How it was run: as §1

[10] = target: Alpha-galactosidase (Coffea arabica) (UniProt Q42656); assay: Counterscreen for Glucocerebrosidase Inhibitors: qHTS Assay for Coffee Bean alpha-Galactosidase at pH 4.5 (AID 957);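 note: plate controls were enzyme alone for no effect and no enzyme for full effect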
Chain of Alpha-galactosidase (Coffea arabica) (Q42656 whole entry, looked up): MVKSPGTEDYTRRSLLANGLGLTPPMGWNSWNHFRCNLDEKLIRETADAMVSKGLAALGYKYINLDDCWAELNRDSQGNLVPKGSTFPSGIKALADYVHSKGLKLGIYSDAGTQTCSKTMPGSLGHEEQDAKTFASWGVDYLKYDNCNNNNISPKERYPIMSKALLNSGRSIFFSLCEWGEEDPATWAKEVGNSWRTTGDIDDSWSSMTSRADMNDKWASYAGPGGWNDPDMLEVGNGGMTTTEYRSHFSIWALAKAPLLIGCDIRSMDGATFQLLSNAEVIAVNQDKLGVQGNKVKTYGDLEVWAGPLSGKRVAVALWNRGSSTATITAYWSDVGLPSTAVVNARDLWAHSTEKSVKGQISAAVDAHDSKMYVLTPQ
How it was run: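 Green coffee bean enzyme (2 nM final) was incubated with compounds (0.7 nM to 77 uM) and 4-methylumbelliferyl alpha-D-galactopyranoside (80 uM final) in 50 mM citric acid, 0.005% Tween-20, pH 4.5, 20 min at room temperature; AC50 from Hill fits.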

[11] = target: Alpha-galactosidase (Coffea arabica) (UniProt Q42656); assay: Counterscreen for Glucocerebrosidase Inhibitors: qHTS Assay for Coffee Bean alpha-Galactosidase at pH 5.9 (AID 998);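 note: plate controls were uninhibited enzyme for no effect and no-enzyme basal signal for full effect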
How it was run: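 Green coffee bean enzyme (2 nM final) was incubated with compounds (0.7 nM–77 uM) and 4-methylumbelliferyl alpha-D-galactopyranoside (80 uM) in citrate buffer pH 5.9, 20 min at room temperature. High-pH stop; fluorescence 365/440 nm; AC50 from Hill fits.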

[12] = qHTS for Inhibitors of ATXN expression: Validation (AID 588378); details: cell-based ATXN2 expression reporter assay, luminescence; note: potency is the fitted concentration of half-maximal effect; nearly all actives have a fitted effect of over 75% in size
How it was run: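 HEK293 cells carrying ATXN2-firefly luciferase reporter, treated with compound 24 h at 37 °C. Viability read first by CellTiter-Fluor (405/525 nm), then reporter expression by Bright-Glo luminescence; controls were a known ATXN2 expression inhibitor and a luciferase inhibitor.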

[13] = qHTS assay for small molecule agonists of retinoid X receptor alpha signaling (AID 588544; calls by dose curve; note: potency is the fitted concentration of half-maximal effect); details: HEK293T RXRa-UAS-bla, beta-lactamase reporter, 18 h; 530 nm emission
[14] = target: Retinoic acid receptor RXR-alpha (Homo sapiens) (UniProt P19793); assay: as above
Chain of Retinoic acid receptor RXR-alpha (Homo sapiens) (P19793 whole entry, looked up): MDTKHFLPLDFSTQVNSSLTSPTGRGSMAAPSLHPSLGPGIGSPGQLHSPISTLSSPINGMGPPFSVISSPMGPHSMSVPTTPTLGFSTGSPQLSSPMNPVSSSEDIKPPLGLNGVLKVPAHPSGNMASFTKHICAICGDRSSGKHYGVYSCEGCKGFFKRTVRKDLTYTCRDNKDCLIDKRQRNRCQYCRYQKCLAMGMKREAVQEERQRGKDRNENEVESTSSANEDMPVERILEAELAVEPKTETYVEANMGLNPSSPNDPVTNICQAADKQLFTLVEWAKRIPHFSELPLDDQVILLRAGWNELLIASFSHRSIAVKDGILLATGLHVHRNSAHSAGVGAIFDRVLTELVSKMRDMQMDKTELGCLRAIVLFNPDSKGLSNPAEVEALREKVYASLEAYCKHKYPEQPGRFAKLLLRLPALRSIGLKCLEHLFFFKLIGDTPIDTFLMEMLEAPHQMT

[15] = target: Cytochrome P450 2D6 (Homo sapiens) (UniProt P10635); assay: qHTS Assay for Inhibitors and Substrates of Cytochrome P450 2D6 (AID 891); note: potency is the fitted concentration of half-maximal effect; nearly all actives have a fitted effect of over 60% in size
Chain of Cytochrome P450 2D6 (Homo sapiens) (P10635 whole entry, looked up): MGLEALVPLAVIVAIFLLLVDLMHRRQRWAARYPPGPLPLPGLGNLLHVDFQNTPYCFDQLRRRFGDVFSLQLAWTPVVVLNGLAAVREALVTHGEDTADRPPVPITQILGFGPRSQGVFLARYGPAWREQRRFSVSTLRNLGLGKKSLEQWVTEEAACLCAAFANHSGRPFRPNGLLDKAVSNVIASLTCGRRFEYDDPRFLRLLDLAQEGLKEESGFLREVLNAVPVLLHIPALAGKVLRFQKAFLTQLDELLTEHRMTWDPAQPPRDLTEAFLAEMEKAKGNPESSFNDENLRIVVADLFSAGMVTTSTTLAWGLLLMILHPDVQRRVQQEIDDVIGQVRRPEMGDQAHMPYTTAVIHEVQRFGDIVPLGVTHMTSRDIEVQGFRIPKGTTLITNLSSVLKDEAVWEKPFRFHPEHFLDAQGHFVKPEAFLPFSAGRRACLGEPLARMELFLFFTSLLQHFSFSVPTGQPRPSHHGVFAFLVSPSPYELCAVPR
How it was run: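 Human CYP2D6 (5 nM) with 30 uM Luciferin-ME EGE (at Km) in 100 mM KPO4, compound preincubated 10 min, then NADPH regeneration system for 60 min at room temperature. Luciferin read by luminescence; normalized to 1.43 uM quinidine.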

[16] = qHTS assay for small molecule activators of the p53 signaling pathway (AID 651743; active = well fitted activation curve with a large enough effect in the signal ratio, not every such curve was filed as active; the % refers to the signal ratio; note: % of control where 0% means no effect); details: HCT-116 p53RE-bla, beta-lactamase FRET ratio, 16 h; activation: stronger effect = higher value
How it was run: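 p53RE-bla HCT-116 cells with a stably integrated beta-lactamase reporter under p53 response elements were plated, rested 5 hours at 37 C/5% CO2, then exposed to compounds in DMSO for 16 hours at 37 C. LiveBLAzer B/G FRET substrate was read after 2 hours at room temperature.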

[17] = MultiTox-Fluor Cytotoxicity Assay - LYMP1-001 - Live Cells (AID 947);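 note: 0% = DMSO only and full inhibition = tetraoctylammonium bromide control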
[18] = Cell Viability - LYMP2-005 (AID 967);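 note: plate controls were DMSO only for no effect and 92 µM tetraoctylammonium bromide control for full effect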
How it was run: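 Human lymphoblastoid LYMP2-005 cells, 2,500 per well in complete medium, rested 5 h at 37C then compound-treated 24 h at 37C. Intracellular ATP read by CellTiter-Glo luminescence after 30 min at room temperature; AC50 from Hill-equation fits of concentration-response data.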

[19] = target: Androgen receptor (Homo sapiens) (UniProt P10275); assay: qHTS assay for small molecule antagonists of androgen receptor signaling (AID 588516; active = well fitted curve in the direction sought with a large enough effect in the signal ratio, with a control signal flat, not every such curve was filed as active; the % refers to the signal ratio; note: potency is the fitted concentration of half-maximal effect)
Chain of Androgen receptor (Homo sapiens) (P10275 whole entry, looked up): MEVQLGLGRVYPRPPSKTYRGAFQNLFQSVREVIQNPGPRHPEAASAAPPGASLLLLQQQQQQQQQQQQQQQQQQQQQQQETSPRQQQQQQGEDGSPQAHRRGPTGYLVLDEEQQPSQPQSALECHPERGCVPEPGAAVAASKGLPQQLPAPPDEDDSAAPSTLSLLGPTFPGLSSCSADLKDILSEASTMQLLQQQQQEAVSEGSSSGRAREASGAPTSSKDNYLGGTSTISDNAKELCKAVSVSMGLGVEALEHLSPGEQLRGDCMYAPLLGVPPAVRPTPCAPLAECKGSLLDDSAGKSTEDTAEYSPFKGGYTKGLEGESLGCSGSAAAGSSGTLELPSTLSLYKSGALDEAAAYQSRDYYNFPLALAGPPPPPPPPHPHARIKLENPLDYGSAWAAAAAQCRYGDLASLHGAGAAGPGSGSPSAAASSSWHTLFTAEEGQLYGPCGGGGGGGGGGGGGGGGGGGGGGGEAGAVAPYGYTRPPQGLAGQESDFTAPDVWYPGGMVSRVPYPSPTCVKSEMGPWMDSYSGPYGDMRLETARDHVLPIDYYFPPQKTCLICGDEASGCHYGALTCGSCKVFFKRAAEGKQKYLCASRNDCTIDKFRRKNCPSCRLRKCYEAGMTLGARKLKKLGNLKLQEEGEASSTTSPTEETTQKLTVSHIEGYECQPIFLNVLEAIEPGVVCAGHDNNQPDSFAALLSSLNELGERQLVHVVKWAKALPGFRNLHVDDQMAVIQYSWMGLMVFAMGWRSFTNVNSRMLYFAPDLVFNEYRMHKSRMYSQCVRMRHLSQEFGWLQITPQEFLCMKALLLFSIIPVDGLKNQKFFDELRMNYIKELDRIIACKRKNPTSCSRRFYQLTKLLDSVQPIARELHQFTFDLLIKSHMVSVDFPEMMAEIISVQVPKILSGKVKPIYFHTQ
How it was run: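 AR-UAS-bla GripTite HEK 293 cells (2000/well) treated with compound titrations plus 10 nM R1881 for 16 h at 37C. Beta-lactamase read by CCF4 FRET (460/530 nm); IC50 from Hill fits, normalized to R1881 and DMSO control wells.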

[20] = target: 3',5'-cyclic-AMP phosphodiesterase 4B (Homo sapiens) (UniProt Q07343); assay: qHTS Assay for Inhibitors of PDE-IV (AID 607; active = well fitted activation curve with a large enough effect in the main read-out, with a control signal flat, not every such curve was filed as active; note: % of control where 0% means no effect)
Chain of 3',5'-cyclic-AMP phosphodiesterase 4B (Homo sapiens) (Q07343 whole entry, looked up): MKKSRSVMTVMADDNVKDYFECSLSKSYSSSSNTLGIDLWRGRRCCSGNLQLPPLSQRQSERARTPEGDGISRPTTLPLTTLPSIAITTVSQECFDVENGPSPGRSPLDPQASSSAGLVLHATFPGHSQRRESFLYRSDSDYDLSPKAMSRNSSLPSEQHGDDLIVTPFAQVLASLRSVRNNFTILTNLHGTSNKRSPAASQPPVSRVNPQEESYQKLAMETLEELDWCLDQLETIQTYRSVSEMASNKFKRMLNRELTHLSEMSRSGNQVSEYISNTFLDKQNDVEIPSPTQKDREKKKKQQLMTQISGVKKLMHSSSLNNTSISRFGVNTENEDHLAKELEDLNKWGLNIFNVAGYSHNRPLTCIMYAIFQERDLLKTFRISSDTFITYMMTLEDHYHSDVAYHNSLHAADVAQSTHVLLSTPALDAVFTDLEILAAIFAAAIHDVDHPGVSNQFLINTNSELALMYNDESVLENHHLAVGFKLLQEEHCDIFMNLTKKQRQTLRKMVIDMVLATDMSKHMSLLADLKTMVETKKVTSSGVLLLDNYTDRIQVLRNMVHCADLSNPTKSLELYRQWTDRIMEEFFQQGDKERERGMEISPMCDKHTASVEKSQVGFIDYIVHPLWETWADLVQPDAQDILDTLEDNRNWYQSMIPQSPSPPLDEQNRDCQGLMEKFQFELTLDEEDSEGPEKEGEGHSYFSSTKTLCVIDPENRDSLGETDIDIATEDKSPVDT
How it was run: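 HEK293 ACTOne cells with CNG channel (1000/well), endogenous PDE4; membrane potential dye, compounds up to 22.9 uM final. Fluorescence Ex 535/Em 590; RO 20-1724 (100 uM final) as reference.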

Structure (SMILES): C[C@@H]1CC[C@H]2[C@@H](C)C(=O)O[C@@H]3OC4(C)CC[C@@H]1C32OO4 (stereo partly specified)
- Potency [1]: 0.136 µM (active)
- remaining parasite growth % (stronger effect = lower value) [2]: -0.139% [at 57.5 µM]
- activity, percent of control [3]: 0.0598% [at 57.5 µM]
- remaining proliferation (% of control), lower = more inhibition [4]: 0.0815% [at 57.5 µM]

Structure (SMILES): CCC1CN2CCC1CC2[C@@H](Oc1cc2ccccc2c2ccccc12)c1ccnc2ccc(O)cc12 (stereo partly specified)
- outcome [5]: inactive
- outcome [6]: inactive
- outcome [7]: inactive
- outcome [8]: inactive
- outcome [9]: inactive

Structure (SMILES): CC[C@@H](CO)Nc1nc(NCc2ccccc2)c2ncn(C(C)C)c2n1
- outcome [10]: inactive
- outcome [11]: inactive
- Potency [12]: 31.6 µM (active)

Structure (SMILES): O=C(NC(=O)c1c(F)cccc1F)Nc1ccc(Cl)cc1
- max response [13]: -17.2%
- Potency [14]: 15.8 µM (active)

Structure (SMILES): C=CCO[C@@H](Cn1ccnc1)c1ccc(Cl)cc1Cl
- Potency [15]: 5.01 µM (active)

Structure (SMILES): CCCCN(CC)c1c([N+](=O)[O-])cc(C(F)(F)F)cc1[N+](=O)[O-]
- activation [16]: -2.46% (inactive)

Structure (SMILES): CN1[C@H]2CC(OC(=O)[C@H](CO)c3ccccc3)C[C@H]1[C@H]1O[C@H]12 (stereo partly specified)
- Potency [17]: inactive
- Potency [18]: inactive

Structure (SMILES): CSc1nc(NC(C)C)nc(NC(C)C)n1
- activation [16]: -3.76% (inactive)

Structure (SMILES): CC(C)N(C(=O)CCl)c1ccccc1
- Potency [19]: 39.8 µM (active)

Structure (SMILES): CNC(=O)[C@H]1C[C@@H]1[C@H](NP(=O)(c1ccccc1)c1ccccc1)c1ccccc1
- outcome [20]: inactive

— PubChem BioAssay (NCATS)
